Screens: PubChem BioAssay, several laboratories
Compounds with a hit are over-represented: about 3.4% of the library has one in this group of screens.
ANO1 activ: TMEM16A chloride channel activators or potentiators, primary screen, cell-based, HTS; Anoctamin-1 (Mus musculus), Q8BHY3; HEK293 TMEM16A/YFP-H148Q/I152L, iodide quench fluorescence; active compounds read low; B-score at 10 µM; actives 0.3% (n = 340,000); AID 623877, 2012;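 active means fluorescence-ratio B-score plate-corrected deviation score at least 3 library SD below zero, with starting fluorescence score within 5 deviations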;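 further: channel opened by trigger with iodide after compound preincubation; score built on the fluorescence ratio of max minus min over baseline; more negative score means more quench and so TMEM16A activation or potentiation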
Target sequence (Q8BHY3 whole entry, looked up): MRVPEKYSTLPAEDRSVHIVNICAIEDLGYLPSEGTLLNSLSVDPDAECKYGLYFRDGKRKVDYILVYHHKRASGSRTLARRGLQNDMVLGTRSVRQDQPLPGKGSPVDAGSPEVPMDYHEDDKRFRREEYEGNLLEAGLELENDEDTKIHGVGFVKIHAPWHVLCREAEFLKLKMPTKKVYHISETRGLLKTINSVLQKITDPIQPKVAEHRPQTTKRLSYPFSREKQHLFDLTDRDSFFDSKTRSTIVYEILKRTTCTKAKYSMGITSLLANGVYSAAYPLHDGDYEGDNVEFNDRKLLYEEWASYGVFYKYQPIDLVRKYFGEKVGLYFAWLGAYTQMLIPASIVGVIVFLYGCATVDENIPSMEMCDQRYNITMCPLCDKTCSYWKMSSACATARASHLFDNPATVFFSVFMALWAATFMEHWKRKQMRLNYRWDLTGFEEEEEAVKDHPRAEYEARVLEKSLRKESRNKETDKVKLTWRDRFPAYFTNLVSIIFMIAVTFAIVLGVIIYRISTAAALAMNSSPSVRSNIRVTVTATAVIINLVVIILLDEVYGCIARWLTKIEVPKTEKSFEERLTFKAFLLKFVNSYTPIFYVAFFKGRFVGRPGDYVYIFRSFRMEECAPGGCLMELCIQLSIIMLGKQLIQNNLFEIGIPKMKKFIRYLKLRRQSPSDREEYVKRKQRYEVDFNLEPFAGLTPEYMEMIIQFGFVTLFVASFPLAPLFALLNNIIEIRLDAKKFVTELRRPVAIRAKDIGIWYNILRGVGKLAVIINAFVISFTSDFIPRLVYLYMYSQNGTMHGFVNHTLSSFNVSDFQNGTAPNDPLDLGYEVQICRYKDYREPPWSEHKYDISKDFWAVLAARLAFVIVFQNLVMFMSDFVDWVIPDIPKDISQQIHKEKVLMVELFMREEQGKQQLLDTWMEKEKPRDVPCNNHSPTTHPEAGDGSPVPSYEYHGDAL
MEKK2 mut-MEK5: MEK5 binding signal on mutant MEKK2 PB1, primary screen, biochemical, multiplex bead flow cytometry, Alexa488-MEK5. Alexa488-MEK5 binding to MEKK2 mutant. percent response, % at 10 µM. actives 0.35% (n = 290,000). AID 1530, 2009; in the data active means percent response above about 24%, passing the limit was not always enough
NTR1 ag: agonists of human NTR1, primary screen, imaging, U2OS cells, beta-arrestin-GFP, high content; NTR1-U2OS beta-arrestin-GFP spot imaging, agonist mode; Neurotensin receptor type 1 (Homo sapiens), P30989; activation, % at 20 µM; actives 0.17% (n = 330,000); AID 493036, 2011;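 active means activation at or above 40% of the spot to cytoplasm intensity ratio, with at least 20 cells analyzed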
ANO1 block: TMEM16A chloride channel inhibitors, primary screen, cell-based, HTS; Anoctamin-1 (Mus musculus), Q8BHY3; HEK293 TMEM16A/YFP iodide influx fluorescence, ionomycin; normalized B-score (activity score, 25-100; higher = stronger inhibition) at 10 µM; actives 1.2% (n = 310,000); AID 588511, 2011;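 active means ratio plate-corrected score three or more library SD toward inhibition, starting fluorescence score within five deviations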;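 further: score derived from kinetic fluorescence span divided by baseline fluorescence per well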
MEKK3 PB1 HTS: modulators of MEKK3-MEK5 PB1 binding, primary screen, biochemical, wildtype MEKK3, multiplex bead flow cytometry, Alexa488-MEK5; actives 1.4% (n = 290,000); AID 1529, 2009; Mitogen-activated protein kinase kinase kinase 3 (Homo sapiens), Q99759; binding response (% of control), % at 10 µM; bead-based flow cytometry, Alexa488-MEK5 binding to MEKK3; actives lie on both sides; 0 = blocked by unlabeled MEK5, 100 = vehicle;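 active means binding response more than 3 SD above or below the average of its plate-row segment, actives on both sides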;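 further: Alexa488 bead fluorescence after subtracting the streptavidin-only scavenger bead signal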
MEKK2 WT-MEK5: modulators of MEK5 binding to wildtype MEKK2, primary screen, biochemical, multiplex bead flow cytometry, Alexa488-MEK5; Mitogen-activated protein kinase kinase kinase 2 (Homo sapiens), Q9Y2U5; Alexa488-MEK5 binding to MEKK2 WT; actives lie on both sides; binding response (% of control), % at 10 µM; actives 1.1% (n = 290,000); AID 1531, 2009; in the data active means binding response below about 67% or above about 130%
NTR1 ag confirm: NTR1 agonists, single-dose retest, confirmation, imaging, U2OS cells, beta-arrestin-GFP, single concentration. shares compounds with NTR1 ag. NTR1-U2OS beta-arrestin-GFP translocation imaging. activation, % at 20 µM. actives 38% (n = 480);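 active means mean activation at 20 µM of at least 40%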
TMEM16A reconf: TMEM16A chloride channel inhibitors, confirmation, cell-based, re-confirmation; shares compounds with ANO1 block; HEK293 TMEM16A/YFP-H148Q, iodide quench fluorescence; ionomycin added to raise cell calcium; inhibition, % at 10 µM; actives 39% (n = 2,300);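 active means mean duplicate percent inhibition, scaled so buffer wells are 0 and the reference blocker 100, over three buffer SD above buffer mean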
TMEM16A Ca cntr: calcium mobilization in TMEM16A/YFP HEK293 cells, confirmation, counter-screen for TMEM16A inhibitor project | calcium response (% of ionomycin), % at 10 µM | shares compounds with ANO1 block | Fluo4 calcium mobilization | actives 2% (n = 2,300);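 active means duplicate-averaged calcium signal over 20% of the ionomycin maximum, relative to buffer baseline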;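 further: each well's signal is peak minus trough fluorescence divided by its pre-addition baseline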
YFP-HEK293 quench: iodide YFP quench changes in parental YFP-HEK293, counter-screen for TMEM16A inhibitor project, cell-based | shares compounds with ANO1 block | ionomycin | YFP ratio F(max-min)/F0 at 10 µM | 2,300 tested, under 10 active | AID 652233, 2013;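 active means yellow fluorescent protein signal ratio exceeding the buffer control mean by over 5 SD of those controls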;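 further: ratio is mean of duplicate wells from kinetic YFP trace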
ClC-1 inh: ClC-1 chloride channel inhibition, selectivity assay for TMEM16A inhibitor project, cell-based, voltage-dependent ClC-1; shares compounds with ANO1 block; CHO ClC-1-YFP, iodide influx fluorescence quench; iodide control reads 0, buffer control 100; ratio percent, % at 10 µM; 2,300 tested, under 10 active; AID 652236, 2013;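 active means duplicate-mean ratio percent above the mean of iodide-only control wells, which defines zero, plus 5 of their SD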;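 further: higher percent means stronger block of ClC-1 iodide influx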
Each line names hits and unclear results; the compound was inactive in the other large screens (follow-up assays come after a bar, where shown).

COCCNC(=O)c1ccc(N2CC3CC(C2)c2cccc(=O)n2C3)c([N+](=O)[O-])c1 (stereo unspecified)	none
CCN1C(=O)NC(=O)/C(=C\c2cn(CC(=O)N3CCCC3)c3ccccc23)C1=O	none
C[C@]12CCC3[C@@H](CCC4=CC(=O)CC[C@@]43CO)C1CCC2=O (stereo partly specified)	none
O=C1NC(=O)C(=Cc2ccc(SC3CCCCC3)o2)C(=O)N1	NTR1 ag 50 | NTR1 ag confirm 68
CC(C)CCNC(=O)c1c(N)n(CC2CCCO2)c2nc3ccccc3nc12 (stereo unspecified)	NTR1 ag 43 | NTR1 ag confirm inactive
CN1CCC(=O)N(CCN=[N+]=[N-])CC1	none
O=C1NC(=O)N(c2ccccc2F)C(=O)/C1=C/c1cn(CC(=O)N2CCOCC2)c2ccccc12	NTR1 ag 42 (no result: ANO1 activ) | NTR1 ag confirm inactive
O=[N+]([O-])c1ccc(N2CCCCCC2)c2ncccc12	ANO1 block 25 | TMEM16A reconf inactive | TMEM16A Ca cntr inactive | YFP-HEK293 quench inactive | ClC-1 inh inactive
O=c1c(C=NCc2cccs2)c(O)n(C2CCCCC2)c(=O)n1C1CCCCC1	none
O=[N+]([O-])c1ccc(N2CCCCC2)c2ncccc12	none
O=C1NC(=O)N(c2ccccc2)C(=O)/C1=C\C=C\c1ccccc1	NTR1 ag 74 | NTR1 ag confirm 49
COC(=O)C1=C(c2cccc(OC)c2OC)C[C@@H]2CC[C@H]1N2C(=O)NCCS(C)=O (stereo partly specified)	ANO1 block 100 | TMEM16A reconf inactive | TMEM16A Ca cntr inactive | YFP-HEK293 quench inactive | ClC-1 inh inactive
C=CCn1c(O)c(C=NC2CCN(Cc3ccccc3)CC2)c(=O)[nH]c1=O	none
N=C(N)c1c(O)n(C2CCCCC2)c(=O)n(C2CCCCC2)c1=O	NTR1 ag 54 | NTR1 ag confirm inactive
COc1ccc(OC)c(N=Cc2c(O)n(Cc3ccccc3)c(=S)[nH]c2=O)c1	NTR1 ag 59 | NTR1 ag confirm 65
O=c1[nH]c(=O)n(CCC2=CCCCC2)c(O)c1C=NC1CCN(Cc2ccccc2)CC1	ANO1 block 25 | TMEM16A reconf inactive | TMEM16A Ca cntr inactive | YFP-HEK293 quench inactive | ClC-1 inh inactive
Cn1nc(-c2ccc(OCC(=O)N3CCN(Cc4ccccc4)CC3)cc2)c2ccccc2c1=O	ANO1 block 100 | TMEM16A reconf 20% | TMEM16A Ca cntr inactive | YFP-HEK293 quench inactive | ClC-1 inh inactive
